Measured values reported in the supplement of paper PMC8728848.
Shown is part of a subset that was picked to be rich in the strongest signals.

Key:
Test in all cases: glycan array binding signal (z-score within array); higher = stronger binding
Conditions in all cases: glycan notation: IUPAC condensed, linker removed
[1] = molecular target: Gal6S(b1-3)GlcNAc
Outline: (§1)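 Glycan array binding is given as a within-array Z-score, which can be read as non-binding when negative. The arrays, 3228 of them, came from the Consortium for Functional Glycomics database and were retained only where the protein sequence was available. Z-scores were averaged across arrays of the same protein sequence at different concentrations or buffers and across linkers.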

[2] = molecular target: GalNAc(b1-4)GlcNAc
Outline: as §1

[3] = molecular target: Glc(b1-4)Glc
Outline: as §1

[4] = molecular target: Glc(b1-6)Glc
Outline: as §1

[5] = molecular target: Man(a1-2)Man(a1-3)[Man(a1-2)Man(a1-6)]Man
Outline: as §1

[6] = molecular target: Man(a1-2)Man(a1-6)[Man(a1-3)]Man(a1-6)[Man(a1-2)Man(a1-2)Man(a1-3)]Man(b1-4)GlcNAc(b1-4)GlcNAc
Outline: as §1

[7] = molecular target: Neu5Ac(a2-3)Gal(b1-3)GalNAc(b1-4)[Neu5Ac(a2-3)]Gal(b1-4)Glc
Outline: as §1

[8] = molecular target: Neu5Ac(a2-3)Gal(b1-3)GlcNAc
Outline: as §1

[9] = molecular target: Neu5Ac(a2-3)Gal(b1-3)[Neu5Ac(a2-6)]GalNAc
Outline: as §1

[10] = molecular target: Neu5Ac(a2-3)Gal(b1-4)GlcNAc(b1-3)Gal(b1-4)[Fuc(a1-3)]GlcNAc
Outline: as §1

[11] = molecular target: Neu5Ac(a2-3)Gal(b1-4)[Fuc(a1-3)]GlcNAc(b1-3)Gal
Outline: as §1

[12] = molecular target: Neu5Ac(a2-3)Gal(b1-4)[Fuc(a1-3)]GlcNAc(b1-3)Gal(b1-4)[Fuc(a1-3)]GlcNAc(b1-3)Gal(b1-4)[Fuc(a1-3)]GlcNAc
Outline: as §1

[13] = molecular target: Neu5Ac(a2-3)Gal6S(b1-4)[Fuc(a1-3)]GlcNAc
Outline: as §1

[14] = molecular target: Neu5Ac(a2-3)[Neu5Ac(a2-6)]GalNAc
Outline: as §1

[15] = molecular target: Neu5Ac(a2-8)Neu5Ac(a2-3)[GalNAc(b1-4)]Gal(b1-4)Glc
Outline: as §1

B1: CCL1 (Coprinopsis cinerea) (protein)
chain: MDTQAKPPAGRYVIYNRVLSPNGEKLALTYPGYQREALTLTPLHHSANQIWILNNWDATTSSLTPETARNTQVGWGSGNVPIVLPPGNYVWTLASSAGGYIIQDGGKTVYWNAGEAVANTKVSIGGDNGLQARWIFERV
In the case of B1, the “glycan array binding signal (z-score)” value [1] is reported as -0.152, the “glycan array binding signal (z-score)” value [2] is reported as -0.159 and the “glycan array binding signal (z-score)” value [3] is reported as -0.115. The “glycan array binding signal (z-score)” value [4] was -0.128, the “glycan array binding signal (z-score)” value [5] was -0.124 and the “glycan array binding signal (z-score)” value [6] was -0.138. For the same binder, the “glycan array binding signal (z-score)” value [7] was -0.132, the “glycan array binding signal (z-score)” value [8] was -0.117 and the “glycan array binding signal (z-score)” value [9] was 1.63. For the same binder, the “glycan array binding signal (z-score)” value [10] was -0.148, the “glycan array binding signal (z-score)” value [11] was 3.29 and the “glycan array binding signal (z-score)” value [12] was 1.58. For the same binder, the “glycan array binding signal (z-score)” value [13] was 1.5, the “glycan array binding signal (z-score)” value [14] was -0.149 and the “glycan array binding signal (z-score)” value [15] was -0.127.
